Legend:
[1] = biological target: T1, Aspartate--tRNA(Asp/Asn) ligase (Mycobacterium tuberculosis (strain ATCC 25618 / H37Rv)) (UniProt P9WFW3); assay: Assay for Asp RNA synthetase-1 from Mycobacterium tuberculosis; format: functional; set-up: scale not given: direction of the effect not stated beside the values; conditions: 30 µM; note: in the data most compounds retested in dose-response had high values
T1 sequence (whole entry): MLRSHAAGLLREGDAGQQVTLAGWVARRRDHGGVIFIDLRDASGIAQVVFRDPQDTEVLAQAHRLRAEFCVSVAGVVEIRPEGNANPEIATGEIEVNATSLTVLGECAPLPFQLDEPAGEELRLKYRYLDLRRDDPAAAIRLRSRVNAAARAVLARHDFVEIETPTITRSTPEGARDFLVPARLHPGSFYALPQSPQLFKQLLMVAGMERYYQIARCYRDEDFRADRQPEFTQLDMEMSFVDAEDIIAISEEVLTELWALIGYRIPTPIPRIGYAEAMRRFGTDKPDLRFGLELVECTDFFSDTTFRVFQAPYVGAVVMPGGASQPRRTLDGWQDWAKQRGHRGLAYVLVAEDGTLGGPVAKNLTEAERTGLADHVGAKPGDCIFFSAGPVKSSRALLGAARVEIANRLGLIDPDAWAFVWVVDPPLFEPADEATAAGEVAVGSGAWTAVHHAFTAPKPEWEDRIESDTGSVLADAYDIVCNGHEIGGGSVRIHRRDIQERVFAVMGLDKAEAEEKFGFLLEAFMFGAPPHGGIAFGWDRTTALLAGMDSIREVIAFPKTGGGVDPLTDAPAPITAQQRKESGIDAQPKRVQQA

[2] = biological target: Shiga toxin 2 (Escherichia coli O157:H7) (UniProt P09385+P09386); assay: E. coli 0.157:H7 Shiga Toxin SOP - stx2 screening assay; format: functional; set-up: scale not given: direction of the effect not stated beside the values; conditions: 30 µM

SMILES | Percent Effect [1] | Percent Effect [2]
Cc1occc1C(=O)N1CCC2(CCC(C(=O)NCC3CC3)O2)CC1 (configuration not stated) | -0.182% | -6.83%
Cc1ccc(C(CNCc2ccncc2)N2CCOCC2)s1 (configuration not stated) | 2.18% | -29.8%
Cc1cc(C)n(C2CCCN(C(=O)c3c(C)c(C)n[nH]c3=O)C2)n1 (configuration not stated) | -2.4% | 2.19%
Cc1cccc(C(=O)N2C[C@@H]3OCCN(c4ncccn4)[C@@H]3C2)n1 | 2.48% | 2.47%
Cc1ccc(CN2CC(C(=O)Nc3ccccc3)C3(CCOCC3)C2)s1 (configuration not stated) | 8.04% | -1.18%
CS(=O)(=O)NCC1CCCN(C(=O)Nc2ccccc2Cl)C1 (configuration not stated) | -5.99% | 10.6%
COCC(O)CNC(=O)c1cnc(-c2ccccc2)nc1O (configuration not stated) | 2.15% | -7.39%
Cc1nc(C)n(CC2CCCN2Cc2cn3c(C)cccc3n2)n1 (configuration not stated) | -5.04% | -2.35%
CCCn1[nH]cc/c1=N\C(=O)CN1CCc2cnc(CC)nc2C1 | 5.8% | -6.51%
COc1cccc(C(=O)Nc2cc(CC(C)C)nn2C)c1 | -7.31% | 12%
Cc1occc1C(=O)N1CCC2(CCC(=O)N(CC(N)=O)C2)CC1 | -2.4% | -17.1%
Cc1cnn(CCC(=O)N2CCOC(c3nc(C(C)(C)C)n[nH]3)C2)c1 (configuration not stated) | -1.81% | -26.2%
CC(C)n1c(C2CCCN(Cc3ccnn3C)C2)nc2ccccc21 (configuration not stated) | -2.04% | 1.29%
CNC(=O)N1CC[C@H]2N(C)CC[C@@]2(C(=O)Nc2ccccc2)CC1 | -8.12% | 15.9%
OCC1CCCN1c1cc(NCc2ccc(Cl)s2)ncn1 (configuration not stated) | 0.451% | -31.6%
O=C(Cc1ccccc1)N1CCC2(CC(=O)N(c3ccsc3)C2)C1 (configuration not stated) | -3.62% | -10.4%

Reference: ChEMBL document CHEMBL3988442, “University of Dundee, Small-Polar-MMV Screening Library” (2021)
